Sampled rows, rich in hits. Any-hit rate of the full collection: about 2.5%.
CHT inh – inhibitors of human choline transporter CHT; CHT-expressing cells, membrane potential dye, choline response; active compounds read low; High affinity choline transporter 1 (Homo sapiens), Q9GZV3; actives 0.86% (n = 310,000); AID 488975, 2010; B-score at 10 µM;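 active means B-score over 3 SD under the library average, and starting fluorescence ratio not unusually high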;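 further: choline stimulus applied at its EC90 after an EC20 pre-addition; B-score computed on integrated fluorescence ratio after choline addition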
TMEM16A act – TMEM16A chloride channel activators or potentiators, primary screen, cell-based, HTS | HEK293 TMEM16A/YFP-H148Q/I152L, iodide quench fluorescence; active compounds read low | actives 0.3% (n = 340,000) | B-score at 10 µM | AID 623877, 2012 | Anoctamin-1 (Mus musculus), Q8BHY3;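 active means fluorescence-ratio B-score plate-corrected deviation score at least 3 library SD below zero, with starting fluorescence score within 5 deviations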;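 further: channel opened by trigger with iodide after compound preincubation; score built on the fluorescence ratio of max minus min over baseline; more negative score means more quench and so TMEM16A activation or potentiation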
CHT allo act – CHT positive allosteric modulators, primary screen, cell-based, membrane potential dye, choline EC20; CHT-expressing cells; active compounds read high; LV-AA mutant CHT in HEK293 cells; B-score at 10 µM; actives 0.49% (n = 310,000);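 active means initial fluorescence not abnormally high and integrated response B-score, plate-corrected, over 3 SD above library mean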
TMEM16A inh – TMEM16A chloride channel inhibitors, primary screen, cell-based, HTS | Anoctamin-1 (Mus musculus), Q8BHY3 | HEK293 TMEM16A/YFP iodide influx fluorescence, ionomycin | normalized B-score (activity score, 25-100; higher = stronger inhibition) at 10 µM | actives 1.2% (n = 310,000) | AID 588511, 2011;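 active means ratio plate-corrected score three or more library SD toward inhibition, starting fluorescence score within five deviations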;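 further: score derived from kinetic fluorescence span divided by baseline fluorescence per well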
PKA-R1A act – activators of PKA-R1A holoenzyme, primary screen, biochemical, fluorescence polarization, Cy5-IP20, bovine R1A, mouse PKAc. activation, % at 11.4 µM. cAMP-dependent protein kinase type I-alpha regulatory subunit (Bos taurus) + …. PKA-R1A dissociation; scaled: DMSO 0%, 113 µM cGMP 100%. actives 0.083% (n = 340,000);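 active means percent activation above the mean of all tested compounds plus 3 SD, cut at about 19% in these data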;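 further: higher means more PKAc released from R1A so a rise in polarization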
PKA-R2B act – activators of PKA-R2B holoenzyme, primary screen, biochemical, fluorescence polarization, Cy5-IP20, human; actives 0.079% (n = 340,000); AID 504700, 2011; activation, % at 11.4 µM; PKA-R2B holoenzyme dissociation; R2B truncated from residue 108, S112A mutant; 0% DMSO only, 100% 113 µM cGMP; cAMP-dependent protein kinase catalytic subunit beta (Homo sapiens) + cAMP-dependent …;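 active means activation above a cutoff set at the mean over all compounds plus 3 SD, cut at about 18% in these data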;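 further: higher means more holoenzyme dissociation and a rise in polarization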
Target sequence (P31323 whole entry, looked up, other chains not shown, the tested form may be a part): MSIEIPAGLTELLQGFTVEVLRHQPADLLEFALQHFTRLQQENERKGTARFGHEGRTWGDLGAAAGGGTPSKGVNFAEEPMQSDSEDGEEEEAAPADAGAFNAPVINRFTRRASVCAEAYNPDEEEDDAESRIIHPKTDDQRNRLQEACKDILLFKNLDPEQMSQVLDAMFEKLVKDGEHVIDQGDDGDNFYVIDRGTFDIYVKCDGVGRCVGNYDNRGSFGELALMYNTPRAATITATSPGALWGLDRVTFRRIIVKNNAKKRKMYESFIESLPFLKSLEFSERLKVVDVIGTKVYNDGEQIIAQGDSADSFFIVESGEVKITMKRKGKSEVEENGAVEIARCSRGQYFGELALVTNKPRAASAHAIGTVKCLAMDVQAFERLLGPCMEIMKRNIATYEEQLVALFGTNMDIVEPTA
R1A FP artifact – FP signal interference without PKA proteins, confirmation, artefact control for PKA-R1A activator project, biochemical, fluorescence polarization, triplicate | shares compounds with PKA-R1A act | Cy5-IP20 peptide alone, fluorescence polarization artifact counterscreen | activation, % at 11.4 µM | actives 7% (n = 280) | AID 504799, 2011;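 active means mean activation over triplicate runs exceeds the adjusted cutoff derived for the parent primary screen, cut at about 19% in these data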;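 further: no PKA protein present so any polarization rise reflects compound interference; higher means stronger polarization artifact and likely false positive in parent screen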
PKA-R1A confirm – activators of PKA-R1A holoenzyme, confirmation, biochemical, fluorescence polarization, Cy5-IP20, triplicate; shares compounds with PKA-R1A act; PKA-R1A holoenzyme dissociation; activation, % at 11.4 µM; actives 9% (n = 280); AID 504800, 2011;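 active means mean activation over replicate wells exceeds the adjusted hit threshold taken from the earlier primary screen, cut at about 20% in these data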
TMEM16A reconf – TMEM16A chloride channel inhibitors, confirmation, cell-based, re-confirmation. shares compounds with TMEM16A inh. HEK293 TMEM16A/YFP-H148Q, iodide quench fluorescence; ionomycin added to raise cell calcium. inhibition, % at 10 µM. actives 39% (n = 2,300);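 active means mean duplicate percent inhibition, scaled so buffer wells are 0 and the reference blocker 100, over three buffer SD above buffer mean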
HEK293 Ca mobil – calcium mobilization in TMEM16A/YFP HEK293 cells, confirmation, counter-screen for TMEM16A inhibitor project | shares compounds with TMEM16A inh | Fluo4 calcium mobilization | calcium response (% of ionomycin), % at 10 µM | actives 2% (n = 2,300) | AID 652231, 2013;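 active means duplicate-averaged calcium signal over 20% of the ionomycin maximum, relative to buffer baseline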;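 further: each well's signal is peak minus trough fluorescence divided by its pre-addition baseline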
YFP-HEK293 quench – iodide YFP quench changes in parental YFP-HEK293, counter-screen for TMEM16A inhibitor project, cell-based. ionomycin. 2,300 tested, under 10 active. shares compounds with TMEM16A inh. YFP ratio F(max-min)/F0 at 10 µM. AID 652233, 2013;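 active means yellow fluorescent protein signal ratio exceeding the buffer control mean by over 5 SD of those controls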;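 further: ratio is mean of duplicate wells from kinetic YFP trace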
ClC-1 rat inh – ClC-1 chloride channel inhibition, selectivity assay for TMEM16A inhibitor project, cell-based, voltage-dependent ClC-1; AID 652236, 2013; shares compounds with TMEM16A inh; CHO ClC-1-YFP, iodide influx fluorescence quench; iodide control reads 0, buffer control 100; 2,300 tested, under 10 active; ratio percent, % at 10 µM;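 active means duplicate-mean ratio percent above the mean of iodide-only control wells, which defines zero, plus 5 of their SD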;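 further: higher percent means stronger block of ClC-1 iodide influx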
Each line names hits and unclear results; the compound was inactive in the other large screens (follow-up assays come after a bar, where shown).

O=[N+]([O-])c1cc(Cl)c(O)c(-[n+]2c(-c3ccccc3)cc(-c3ccccc3)cc2-c2ccccc2)c1	none
Cc1cccc(OCC(=O)N2CCN(Cc3ccc4c(c3)OCO4)CC2)c1	none
CCOC(=O)C1(CCc2ccccc2)CCN(Cc2ccc3c(c2)OCCO3)CC1	TMEM16A inh 25 | TMEM16A reconf inactive | HEK293 Ca mobil inactive | YFP-HEK293 quench inactive | ClC-1 rat inh inactive
CN(C(=O)Cc1ccc(Cl)c(Cl)c1)C(CN1CCCC1)c1cccc(OCC(=O)O)c1 (stereo not drawn)	PKA-R1A act 19 | R1A FP artifact inactive | PKA-R1A confirm inactive
CC1(C)CC(=O)C2=C(C1)NC(=O)C21C(C(=O)OC(C)(C)C)=C(N)Oc2ccc(Br)cc21 (stereo not drawn)	none
CCOC(=O)c1cnc(N2CC2)nc1N	none (no result: CHT inh, CHT allo act, TMEM16A inh)
CCN1CCN(C(c2cccs2)C(C)NC(=O)Oc2ccccc2)CC1 (stereo not drawn)	none
COc1cc2c(cc1OC)-c1c(OC)c(OC)cc3c1[C@H](C2)[N+](C)(C)CC3	none
O=C(N/N=C1/CN2CCC1CC2)c1cc2ccccc2cc1O	none
C/C(=N\NC(=O)c1ccncc1)c1c(O)[nH]c(=O)[nH]c1=O	none (no result: TMEM16A act, PKA-R1A act, PKA-R2B act)
O=C1Nc2ccccc2/C1=C/c1nc2ccccc2c(=O)n1-c1ccc(O)cc1	none
Clc1ccc(CCNCc2ccncc2)c(Cl)c1	TMEM16A inh 25 | TMEM16A reconf inactive | HEK293 Ca mobil inactive | YFP-HEK293 quench inactive | ClC-1 rat inh inactive
O=[N+]([O-])c1ccc(N2CCCC(C(F)(F)F)C2)c2ccncc12 (stereo not drawn)	TMEM16A inh 100 | TMEM16A reconf 20% | HEK293 Ca mobil inactive | YFP-HEK293 quench inactive | ClC-1 rat inh inactive
O=[N+]([O-])c1ccc(N2CCCCCC2)c2ncccc12	TMEM16A inh 25 | TMEM16A reconf inactive | HEK293 Ca mobil inactive | YFP-HEK293 quench inactive | ClC-1 rat inh inactive

High-throughput results from PubChem BioAssay.
